“And” between values parts separate entries of the source, which are not always exact repeats. Equal values may be shown once. ± gives the standard deviation of the averaged measurements.
Assays:
Conditions in all cases: concentration: 10 µM; 24 h
HCC1569 [1] = experiment: cell number relative to DMSO (% of DMSO); higher = more cells (less growth inhibition / toxicity)
Outline: (§1)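 Six fields per well were imaged at ×10 after the cells were fixed in 3.7% formaldehyde and stained with a rabbit anti-H1.0 antibody, an AlexaFluor 647 secondary and DAPI. The HCC1569 and TDF cells had been plated at 800 per well in 384-well plates (RPMI, 10% FBS) and treated in triplicate with compounds at 10 µM for 24 h at 37 °C. The values are the median of replicates of H1.0 nuclear intensity or cell number, as percent of the plate control. Smoothing for positional effects was applied to HCC1569 data.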

TDF [2] = experiment: as above
Outline: as §1

TDF [3] = experiment: H1.0 immunofluorescence intensity relative to DMSO (% of DMSO); higher = stronger H1.0 induction, active = 120 or more
Outline: as §1

HCC1569 [4] = experiment: H1.0 immunofluorescence intensity relative to DMSO (% of DMSO); higher = stronger H1.0 induction, active = 140 or more
Outline: as §1
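Throughout, for H1.0 immunofluorescence intensity relative to DMSO: TDF is a line of transformed human dermal fibroblasts of mesenchymal origin.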
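Throughout, for cell number relative to DMSO: TDF denotes transformed human dermal fibroblasts of mesenchymal origin.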

Row | Structure (SMILES) | cell number (HCC1569 [1]) | cell number (TDF [2]) | H1.0 immunofluorescence intensity (TDF [3]) | H1.0 immunofluorescence intensity (HCC1569 [4])
1 | CCCN(CCC)C1CCc2c(F)ccc(O)c2C1.Cl (stereo not drawn) [S(-)-UH-301 hydrochloride] | 102 | 97.9 | 98.7 (inactive) | 96.3 (inactive)
2 | Br.C=CCN1CCc2cccc3c2C1Cc1ccc(O)c(O)c1-3 (stereo not drawn) [R(-)-N-Allylnorapomorphine hydrobromide] | 84.8 | 85.6 | 104 (inactive) | 110 (inactive)
3 | Cl.NCC(O)c1cc(O)c(O)cc1F (stereo unspecified) [6-Fluoronorepinephrine hydrochloride] | 99.2 | 111 | 89.4 (inactive) | 83.2 (inactive)
4 | CC(=O)C1CCC2C3CCC4CC(O)CCC4(C)C3CCC12C (stereo not drawn) [5alpha-Pregnan-3alpha-ol-20-one] | 98.3 | 107 | 90.5 (inactive) | 102 (inactive)
5 | CC(C)C1CNC(C(=O)O)C1CC(=O)O (stereo unspecified) [Dihydrokainic acid] | 102 | 116 | 89.2 (inactive) | 88.7 (inactive)
6 | CC(C)=CCCC1(C)C=Cc2c(O)c3c(c(CC=C(C)C)c2O1)OC12C(=CC4CC1C(C)(C)OC2(CC=C(C)C(=O)O)C4=O)C3=O (stereo unspecified) [Gambogic acid] | 14.1 | 10.6 | 148 (active) | 58.8 (inactive)
7 | CN1CC(CO)C=C2c3cccc4[nH]cc(c34)CC21 (stereo unspecified) [Lysergol] | 100 | 106 | 102 (inactive) | 87.6 (inactive)
8 | COc1ccc2c(c[n+](C)c3c4cc5c(cc4ccc23)OCO5)c1OC.[Cl-] [Chelerythrine] | 114 | 17.4 | 139 (active) | 96.2 (inactive)
9 | Cc1c(C(=O)Nc2cccc(C(F)(F)F)c2)cc(-c2ccccc2)n1CCCN1CCOCC1 | 92.8 | 94.3 | 95 (inactive) | 115 (inactive)
10 | CN1CC(CO)CC2c3cccc4[nH]cc(c34)CC21 (stereo unspecified) [9,10-Dihydrolysergol] | 96.5 | 98.2 | 102 (inactive) | 92.7 (inactive)
11 | CC1=C2C3OC(=O)C(C)C3CCC2(C)C=CC1=O (stereo unspecified) [Santonin] | 103 | 97.9 | 95.5 (inactive) | 92.6 (inactive)
12 | CCCN1CCCC(c2cccc(O)c2)C1.Cl (stereo not drawn) [S(-)-3PPP hydrochloride] | 99.1 | 110 | 94.8 (inactive) | 104 (inactive)
13 | CC(=O)OCC12CCC(C)=CC1OC1C(O)C(OC(C)=O)C2(C)C12CO2 (stereo unspecified) [Diacetoxyscirpenol] | 56.8 | 13.6 | 128 (active) | 95.6 (inactive)
14 | CCCCCC=CCC=CCC=CCC=CCCCC(=O)NCCO [Anandamide (20:4, n-6)] | 103 | 94.1 | 99.2 (inactive) | 96.7 (inactive)
15 | Cl.O=C1CC2OCC=C3CN4CCC56c7ccccc7N1C5C2C3CC46 (stereo unspecified) | 103 ± 5.8 | 102 ± 1.1 | 94.3 (inactive) | 94.2 (inactive)
16 | CN1CCC23CCCCC2C1Cc1ccc(O)cc13.O=C(O)C(O)C(O)C(=O)O [Dextrorphan D-tartrate] | 103 | 105 | 93.1 (inactive) | 89.2 (inactive)
17 | COC1CC(CC2CCC(C)C(C(C)C(=O)[O-])O2)OC2(OC(C)(C3CCC(C)(C4OC(C5OC(O)(CO)C(C)CC5C)CC4C)O3)CC2C)C1C.[Na+] (stereo unspecified) [Nigericin] | 53.3 | 68.8 | 122 (active) | 183 (active)
18 | NC(=O)CI [Iodoacetamide] | 47.9 | 33.8 | 134 (active) | 170 (active)
19 | CC(C)(C)c1cc(C=C(C#N)C#N)cc(C(C)(C)C)c1O [Tyrphostin A9] | 54.6 | 47 | 117 (inactive) | 87.7 (inactive)
20 | CC(O)=C(C#N)C(=O)Nc1cc(Br)ccc1Br | 100 and 108 | 99.5 and 103 | 99 (inactive) and 97.5 (inactive) | 111 (inactive) and 98.6 (inactive)
21 | Cl.NN=C(N)N [Aminoguanidine hydrochloride] | 105 | 109 | 93.8 (inactive) | 94.2 (inactive)
22 | CC1CC=CC2C3OC3(C)C(C)C3C(Cc4ccccc4)NC(=O)C23OC(=O)OC=CC(C)(O)C1=O (stereo unspecified) [Cytochalasin E] | 63.3 | 32.4 | 226 (active) | 247 (active)
23 | C=CC12CN(C)C3C4COC(CC41)C1(C(=O)Nc4ccccc41)C32.Cl (stereo unspecified) | 102 | 111 | 101 (inactive) | 94.5 (inactive)
24 | Cc1nc(-c2ccc(-c3ccc(C(=O)N4CCc5cc6c(cc54)C4(CCN(C)CC4)CO6)cc3)c(C)c2)no1.Cl | 70.1 | 94.7 | 114 (inactive) | 150 (active)
25 | CNCC(O)c1ccc(O)cc1 (racemic) | 108 | 111 | 91 (inactive) | 103 (inactive)

Row | Structure (SMILES) | cell number (HCC1569 [1]) | cell number (TDF [2]) | H1.0 immunofluorescence intensity (TDF [3]) | H1.0 immunofluorescence intensity (HCC1569 [4])
26 | Cl.NCC(O)c1ccc(O)cc1 (racemic) | 99.3 | 106 | 93.6 (inactive) | 93.1 (inactive)
27 | Cl.Oc1cc2c(cc1O)C1c3ccccc3CNC1CC2 (stereo unspecified) [Dihydrexidine hydrochloride] | 96.3 | 118 | 82.7 (inactive) | 103 (inactive)
28 | Br.CCCN(CCC)C1CCc2ccc(O)cc2C1 (stereo not drawn) [R-(+)-7-Hydroxy-DPAT hydrobromide] | 99.8 | 110 | 103 (inactive) | 101 (inactive)
29 | Cl.O=c1[nH]oc2c1CCNC2 [THIP hydrochloride] | 100 | 112 | 94 (inactive) | 86.1 (inactive)
30 | CC(C)Oc1cccnc1N(C)C1CCN(Cc2ccccc2)CC1.O=C(O)C=CC(=O)O | 103 | 106 | 99 (inactive) | 112 (inactive)
31 | CCC12C=CCN3CCC4(c5ccc(OC)cc5N(C)C4C(O)(C(=O)OC)C1OC(C)=O)C32 (stereo unspecified) [Vindoline] | 102 | 91.6 | 91.7 (inactive) | 90.1 (inactive)
32 | CCCCCC=CCC=CCC=CCC=CCCCC(=O)NC(C)CO [(R)-Methandamide] | 107 | 98.1 | 100 (inactive) | 100 (inactive)
33 | CN(C)C(=O)C(CCN1CCC(O)(c2ccc(Cl)cc2)CC1)(c1ccccc1)c1ccccc1.Cl [Loperamide hydrochloride] | 84.8 | 88.6 | 102 (inactive) | 122 (inactive)
34 | NC(Cn1ccc(=O)[nH]c1=O)C(=O)O (stereo not drawn) [S(-)-Willardiine] | 104 | 118 | 97.7 (inactive) | 97.6 (inactive)
35 | O=c1c2ccccc2[se]n1-c1ccccc1 [Ebselen] | 102.1 ± 0.14 | 97.7 ± 1.2 | 102 (inactive) | 114 (inactive)
36 | COc1ccc(C(=O)c2c(C)n(CCN3CCOCC3)c3ccccc23)cc1 [Pravadoline] | 110 | 96.5 | 98.4 (inactive) | 93.3 (inactive)
37 | CC(N)Cc1cnc[nH]1.Cl.Cl (stereo not drawn) [Histamine, R(-)-alpha-methyl-, dihydrochloride] | 97.4 | 102 | 95.5 (inactive) | 93.1 (inactive)
38 | CCCC(=O)OCC[N+](C)(C)C [Butyrylcholine] | 101 | 104 | 92.9 (inactive) | 111 (inactive)
39 | COc1ccc2c(c1)N1C(C=C(C)C)OOC(C)(C)CC3C1C2C(O)C1(O)C(=O)N2CCCC2C(=O)N31 (stereo unspecified) [Verruculogen] | 102 | 106 | 96.9 (inactive) | 98.1 (inactive)
40 | CC1=CC2c3cccc4[nH]cc(c34)CC2N(C)C1 (stereo unspecified) [Agroclavine] | 100 | 103 | 95.3 (inactive) | 98.1 (inactive)
41 | CC1OC(OC2CC(O)C3(CO)C4C(O)CC5(C)C(C6=CC(=O)OC6)CCC5(O)C4CCC3(O)C2)C(O)C(O)C1O (stereo unspecified) [Ouabain] | 46.2 | 36.4 | 125 (active) | 126 (inactive)
42 | NC(CCCCCP(=O)(O)O)C(=O)O (stereo not drawn) [D(-)-2-Amino-7-phosphonoheptanoic acid] | 99.9 | 95.2 | 97.7 (inactive) | 99.2 (inactive)
43 | OC1CN2CCCC(O)C2C1O (stereo unspecified) [Swainsonine] | 100 | 98.6 | 99.5 (inactive) | 95.8 (inactive)
44 | CC[N+](CC)(CC)CC.[Cl-] [Tetraethylammonium chloride] | 101 | 108 | 90.2 (inactive) | 108 (inactive)
45 | CCC(CO)NC(=O)C1C=C2c3cccc4[nH]cc(c34)CC2N(C)C1.O=C(O)C=CC(=O)O (stereo unspecified) [Methylergonovine maleate] | 101 ± 2.1 | 100 ± 2.5 | 97.4 (inactive) | 92.3 (inactive)
46 | Cc1c(C(C)C2NCC(C)CC2O)ccc2c1CC1C2CC=C2CC(O)CCC21C (stereo unspecified) [Veratramine] | 96.7 | 88.6 | 104 (inactive) | 90.2 (inactive)
47 | COc1ccc(CCN2CCC(Nc3nc4ccccc4n3Cc3ccc(F)cc3)CC2)cc1 [Astemizole] | 88.6 | 89 | 109 (inactive) | 143 (active)
48 | COc1cc2c(cc1O)CC1c3c(cc(O)c(OC)c3-2)CCN1C (stereo unspecified) [Boldine] | 103 | 103 | 105 (inactive) | 99.9 (inactive)
49 | c1cncc(C2CCCCN2)c1 (racemic) | 102 | 110 | 96 (inactive) | 84.1 (inactive)

Source: the supplement of paper PMC7156485
